Bioassay records: PubChem, National Center for Advancing Translational Sciences (NCATS)
Shown are actives, neighbours in structure and some others; about 3.3% of the full set was active somewhere.
Sm TGR inh: qHTS Assay for the Inhibitors of Schistosoma Mansoni Peroxiredoxins. Schistosoma mansoni thioredoxin glutathione reductase (TGR), Q962Y6. purified TGR, DTNB reduction, TNB absorbance 405 nm. Potency, µM (series often up to 114 µM), without a hit: at the top dose activity change, negative = inhibition, usual class: inhibitors. 360,000 compounds, 3% hits; further: nearly all actives have a fitted effect of over 60% in size
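TGR 20 nM + NADPH 100 uM (dispensed conc.), cpd preinc 15 min RT; start with NADPH (500 uM addition) then DTNB (15 mM addition). Kinetic TNB absorbance, 405 nm filter. Four-parameter Hill fit across titration.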
RE007 growth inh: qHTS Assay for Inhibitors of the HIV-1 protein Vpr. S. pombe RE007 Vpr strain, BacTiter-Glo ATP luminescence, 24 h. Potency, µM (series often up to 92.2 µM), without a hit: at the top dose activity change, negative = less growth, actives largely listed as inhibitors. 360,000 compounds, 0.21% hits; active means well fitted falling curve with a large enough effect; inconclusive means small, poorly fitted or top-dose-only effect; inactive means no such curve, though single readings can be large or run the other way; further: nearly all actives have a fitted effect of over 50% in size
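Fission yeast strain RE007, carrying one chromosomally integrated HIV-1 vpr copy, was seeded at OD 0.01 in PMG+AL medium with 23 nL pinned compound. After 24 h at 30 °C and 99% humidity, viability was read by BacTiter-Glo luminescence.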
FBPA Giardia inh: qHTS Assay for Inhibitors of Fructose-1,6-bisphosphate Aldolase from Giardia Lamblia; A8B2U2; purified Giardia FBPA; Potency, µM (titrated, usually from 59.6 µM), inactives show top-dose activity, negative = inhibition, most hits filed as inhibitors; 290,000 compounds, 0.71% hits; further: nearly all actives have a fitted effect of over 55% in size
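Giardia FBPA (40 nM reagent) was preincubated 10 min at RT with compound (up to 57.5 uM final), then substrate plus GAPDH/TPI/NAD/arsenate coupling system with diaphorase/resazurin was added; resorufin fluorescence (525/598 nm) was read after 20 min.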
LmPK inhibitor: qHTS Assay for Inhibitors of Leishmania Mexicana Pyruvate Kinase (LmPK); purified LmPK, Kinase-Glo ATP luminescence, 1 h; Potency, µM (titrated, usually from 57.5 µM), without a hit: top-dose activity change, negative = inhibition, actives largely listed as inhibitors; 290,000 compounds, 0.37% hits; AID 1721, 2009
Target sequence (Q27686 whole entry, looked up): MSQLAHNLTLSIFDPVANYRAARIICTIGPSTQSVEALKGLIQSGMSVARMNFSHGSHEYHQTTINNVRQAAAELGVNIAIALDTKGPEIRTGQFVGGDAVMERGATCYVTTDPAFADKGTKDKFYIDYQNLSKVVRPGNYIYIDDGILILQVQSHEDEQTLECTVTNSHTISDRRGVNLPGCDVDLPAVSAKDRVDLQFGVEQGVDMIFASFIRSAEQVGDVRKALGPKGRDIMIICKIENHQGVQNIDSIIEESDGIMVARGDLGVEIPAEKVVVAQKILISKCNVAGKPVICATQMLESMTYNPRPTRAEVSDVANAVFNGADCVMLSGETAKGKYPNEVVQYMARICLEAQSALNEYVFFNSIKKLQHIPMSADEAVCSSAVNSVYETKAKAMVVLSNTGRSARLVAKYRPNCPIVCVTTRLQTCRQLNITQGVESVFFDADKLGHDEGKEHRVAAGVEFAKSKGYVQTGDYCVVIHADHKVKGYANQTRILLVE
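qHTS format; LmPK 0.1 nM; substrates PEP 0.5 mM and ADP 0.1 mM. One-hour room-temperature incubation, then coupled luciferase luminescence; 0.5 nM enzyme wells mark activation.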
TbPYK inhibitor: qHTS of Trypanosoma Brucei Inhibitors; pyruvate kinase (Trypanosoma brucei), Q57TT1; TbPYK enzyme, Kinase-Glo Plus ATP luminescence, 45 min; Potency, µM (titrated, usually from 76.8 µM), for the others: at the highest dose activity, negative = inhibition, actives largely listed as inhibitors; 410,000 compounds, 0.12% hits; further: nearly all actives have a fitted effect of over 50% in size
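In this concentration-response screen, enzyme-free wells defined baseline while DMSO plates tracked drift. Each reaction combined TbPYK, substrate, compound and 130 uM ADP for 45 min at room temperature. Kinase-Glo Plus luminescence gave the signal.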
Numbers without * were called inactive; ? = inconclusive; nt = no result shown; [ ] = dose if it differs, or a comment. Unless noted, the call rests on the fitted dose curve; in most records, active means well fitted curve in the direction sought with a large enough effect; inconclusive means small, poorly fitted or top-dose-only effect, or another doubt; inactive means no such curve, though single readings can be large; an effect the other way counts as inactive or inconclusive. On the % scale 0 is the no-effect control and ±100 the full control effect; potency means the concentration at half of the fitted maximal effect.

SMILES	Sm TGR inh	RE007 growth inh	FBPA Giardia inh	LmPK inhibitor	TbPYK inhibitor
O=c1ccc(=O)n(-c2ccccc2)[nH]1	5.01µM*	32.2%	-0.3%	-17.0%	-15.7%
CC(C)C1Oc2ccccc2N(CC(=O)N(Cc2ccncc2)Cc2ccco2)C1=O (stereo unspecified)	31.6µM*	-10.1%	7.1%	-4.0%	-2.1%
CCOC(=O)c1sc(SC)c2c1CCC/C2=N/OC	2.3%	-5.2%	7.6%	0.7%	-1.7%
O=C1CC(Nc2ccccc2)C(=O)N1c1ccc(N2CCOCC2)cc1 (stereo unspecified)	-33.5%	16.5%	-12.8%	2.1%	2.0%
O=C(NC1=NCCS1)C1COc2ccccc2O1 (stereo unspecified)	-1.2%	-2.4%	4.1%	15.8µM*	-19.9%
COc1cc(/C=C2/C(=O)c3cccc([N+](=O)[O-])c3C2=O)c(Br)cc1O	35.5µM*	-12.3%	-29.6%	14.1µM*	?
C/C(=N/NS(=O)(=O)c1ccc(Cl)cc1)c1ccncc1	28.2µM*	1.4%	-4.3%	0.8%	-5.1%
Cc1cc(C(=O)CCl)c(C)n1Cc1ccco1	3.98µM*	2.7%	-3.3%	-10.9%	-5.5%
O=C1CC(c2ccco2)Cc2nc(N3CCc4ccccc4C3)ncc21 (stereo unspecified)	31.6µM*	-7.8%	-7.1%	0.5%	1.8%
Cc1occc1C(=O)Nc1ccc2c(c1)OCO2	-23.4%	-6.7%	-2.0%	14.1µM*	-16.5%
COCCn1nnnc1C(c1cc2cc(C)cc(C)c2[nH]c1=O)N1CCN(c2ccccc2F)CC1 (stereo unspecified)	39.8µM*	0.2%	-24.1%	1.2%	-1.7%
CC1CCN(CC(=O)Nc2ccc(C(=O)N3CCCCC3)cc2)CC1	1.7%	59.8%	?	1.9%	-4.8%
O=C(c1ccco1)N1CCc2ccccc21	2.5%	14.0%	-5.8%	-17.1%	-2.9%
O=C(O)/C=C\C(=O)NNC(=O)c1cc(-c2ccccc2)n[nH]1	22.4µM*	20.8%	?	6.1%	-5.4%
O=C(N/N=C/c1ccco1)c1ccc(N2CCCC2=O)cc1	-33.8%	nt	-1.0%	2.5%	-2.3%
Cc1ccc(NC(=O)CN(C)C(=O)c2cn(Cc3ccccc3)nc2-c2cccnc2)cc1	-4.1%	-13.0%	nt	nt	-1.0%
O=[N+]([O-])c1cccnc1-n1cnc2ccccc21	-30.7%	11.7%	-18.4%	-0.9%	-0.5%
CN1CCCCC1=NCCCn1cnc2c1c(=O)n(C)c(=O)n2C	6.2%	-4.5%	1.5%	-7.1%	-2.4%
Clc1ccccc1CN1CCN(/N=C/C=C/c2ccco2)CC1	15.8µM*	-3.0%	-4.3%	4.0%	-7.3%
COc1ccccc1-c1noc(-c2ccc(NC3CCCCC3)c([N+](=O)[O-])c2)n1	-15.4%	nt	nt	nt	-0.1%
O=C1CC(Nc2ccc(N3CCOCC3)cc2)C(=O)N1c1ccccc1F (stereo unspecified)	39.8µM*	-6.4%	-14.7%	-0.1%	-17.4%
COc1ccc(C(=O)NCc2ccc3[nH]c(C)cc3c2)cc1OC	14.1µM*	3.2%	?	-0.5%	-0.8%
CC(C)(C)c1ccc(-c2nc3c(C#N)c(-c4ccc5c(c4)OCO5)ccn3n2)cc1	2.3%	4.2%	-12.0%	1.7%	5.9%
O=C1CCCN1CCC1CCN(C2CC(=O)N(c3ccc(F)cc3)C2=O)CC1 (stereo unspecified)	?	31.6µM*	8.3%	0.6%	3.8%
COc1ccc(NC(=S)N/C(=N/CS(=O)(=O)c2ccccc2)c2ccccc2)cc1	39.8µM*	0.3%	-13.9%	-0.7%	-5.5%
SMILES	Sm TGR inh	RE007 growth inh	FBPA Giardia inh	LmPK inhibitor	TbPYK inhibitor
Cc1onc(C(=O)Nc2cccnc2Cl)c1[N+](=O)[O-]	-21.4%	1.2%	-5.8%	-0.6%	-2.8%
O=C1C(=Cc2ccc(Br)o2)C(=O)c2ccccc21	11.2µM*	-19.9%	-0.9%	-25.5%	-12.2%
O=C1C=C(N2CCN(C3=CC(=O)CCC3)CC2)CCC1	20µM*	-0.2%	-5.7%	-7.7%	-5.9%
O=c1c2c([N+](=O)[O-])cc([N+](=O)[O-])cc2sn1-c1ccc(Br)cc1	?	-87.4%	?	0.6%	3.98µM*
Cc1ccc(N(CC2CO2)S(=O)(=O)c2ccc([N+](=O)[O-])cc2)cc1 (stereo unspecified)	31.6µM*	-1.5%	7.9%	-0.3%	-7.4%
CCOCCCNC(=O)c1cccs1	-23.5%	2.2%	2.8%	-5.7%	-6.5%
O=C(/C=C/c1ccccc1)CC(O)(c1ccccc1)C(F)(F)F (stereo unspecified)	28.2µM*	-16.3%	-1.3%	10.4%	0.2%
Cc1cc(C(=O)CSc2nncs2)c(C)n1Cc1ccco1	-25.0%	4.3%	-15.7%	1.0%	0.7%
CCOc1cc(/C=C\c2[nH]c(=O)[nH]c(=O)c2[N+](=O)[O-])ccc1OC(C)CC (stereo unspecified)	-17.7%	-9.8%	21.2%	-6.4%	-3.9%
c1ccc(N2CCN(c3nccn4ccnc34)CC2)nc1	nt	?	nt	nt	-16.0%
CCN(CC)CCCN1C(=O)C(O)=C(C(=O)c2cc3ccccc3o2)C1c1ccccn1 (stereo unspecified)	1.2%[11.4 µM]	8.8%	6.8%	13.8%	1.6%
O=C(Cn1ccc2ccccc2c1=O)NCCC(=O)Nc1cccnc1	6.7%	2.3%	11.5%[12.9 µM]	-0.5%	-4.0%
COc1cc(OC)cc(N2C(=O)CC(N3CCC(C(=O)N4CCCCC4)CC3)C2=O)c1 (stereo unspecified)	?	31.6µM*	nt	1.2%	3.1%
C#Cc1cccc(Nc2nc(NCc3ccccc3OC)nc3ccsc23)c1	nt	-15.9%	nt	nt	-9.3%
Cc1ccc(/C=c2/sc3nnc(-c4ccccc4Cl)n3c2=O)o1	39.8µM*	5.5%	?	8.3%	-4.9%
CCOC(=O)C1=C(c2ccccc2)OC(N)=C(C#N)C1c1cccs1 (stereo unspecified)	44.7µM*	13.5%	-17.0%	6.2%	-25.0%
Cn1c(N)c(C(=O)COC(=O)CNC(=O)c2ccc(Cl)cc2Cl)c(=O)n(C)c1=O	nt	-5.7%	nt	nt	-1.2%
Cc1cccc(C(=O)NC(=S)Nc2ccc(N3CCOCC3)cc2)c1	14.1µM*	5.4%	-3.2%	0.4%	-11.2%
Cc1ccc(C(=O)Nc2ccc(Cl)cn2)cc1	-3.8%	4.6%	-13.7%	-25.9%	1.6%
O=C(CSc1ccc(-c2ccco2)nn1)c1ccccc1	8.91µM*	-28.6%	-26.8%	-14.3%	?
C=CCNC(=O)c1ccccc1NC(=O)C1CC(=O)N(C(C)C)C1 (stereo unspecified)	17.8µM*	5.0%	2.4%	14.0%	-5.3%
COc1ccc(NC2CC(=O)N(C(C)C)C2=O)cc1 (stereo unspecified)	7.94µM*	-9.9%	?	-3.3%	-9.7%
